A selection: hits, their analogues and other compounds. The true share with any hit is near 2.2%.
MEKK2mut PB1 HTS: MEK5 binding signal on mutant MEKK2 PB1, primary screen, biochemical, multiplex bead flow cytometry, Alexa488-MEK5 | Alexa488-MEK5 binding to MEKK2 mutant | percent response, % at 10 µM | 0.35% of 290,000 active | AID 1530, 2009; in the data active = percent response above about 24%, passing the limit was not always enough
MEKK2 WT-MEK5: modulators of MEK5 binding to wildtype MEKK2, primary screen, biochemical, multiplex bead flow cytometry, Alexa488-MEK5. Mitogen-activated protein kinase kinase kinase 2 (Homo sapiens), Q9Y2U5. Alexa488-MEK5 binding to MEKK2 WT; actives lie on both sides. binding response (% of control), % at 10 µM. 1.1% of 290,000 active; in the data active = binding response below about 67% or above about 130%
MEKK3 PB1 HTS: modulators of MEKK3-MEK5 PB1 binding, primary screen, biochemical, wildtype MEKK3, multiplex bead flow cytometry, Alexa488-MEK5 | bead-based flow cytometry, Alexa488-MEK5 binding to MEKK3; actives lie on both sides; 0 = blocked by unlabeled MEK5, 100 = vehicle | binding response (% of control), % at 10 µM | 1.4% of 290,000 active;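 active = binding response more than 3 SD above or below the average of its plate-row segment, actives on both sides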;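 also: Alexa488 bead fluorescence after subtracting the streptavidin-only scavenger bead signal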
VLA-4 inh: inhibition in human VLA-4 binding assay, primary screen, VLA-4 allosteric modulator project, MLPCN library, flow cytometry, VLA-4 expressing cells; Integrin alpha-4 (Homo sapiens), P13612; ligand binding flow cytometry; inhibition, % (about 7 µM as worked out from the volumes in the protocol); 0.2% of 330,000 active; AID 2557, 2010; in the data active = inhibition above about 50%
Target sequence (P13612 whole entry, looked up): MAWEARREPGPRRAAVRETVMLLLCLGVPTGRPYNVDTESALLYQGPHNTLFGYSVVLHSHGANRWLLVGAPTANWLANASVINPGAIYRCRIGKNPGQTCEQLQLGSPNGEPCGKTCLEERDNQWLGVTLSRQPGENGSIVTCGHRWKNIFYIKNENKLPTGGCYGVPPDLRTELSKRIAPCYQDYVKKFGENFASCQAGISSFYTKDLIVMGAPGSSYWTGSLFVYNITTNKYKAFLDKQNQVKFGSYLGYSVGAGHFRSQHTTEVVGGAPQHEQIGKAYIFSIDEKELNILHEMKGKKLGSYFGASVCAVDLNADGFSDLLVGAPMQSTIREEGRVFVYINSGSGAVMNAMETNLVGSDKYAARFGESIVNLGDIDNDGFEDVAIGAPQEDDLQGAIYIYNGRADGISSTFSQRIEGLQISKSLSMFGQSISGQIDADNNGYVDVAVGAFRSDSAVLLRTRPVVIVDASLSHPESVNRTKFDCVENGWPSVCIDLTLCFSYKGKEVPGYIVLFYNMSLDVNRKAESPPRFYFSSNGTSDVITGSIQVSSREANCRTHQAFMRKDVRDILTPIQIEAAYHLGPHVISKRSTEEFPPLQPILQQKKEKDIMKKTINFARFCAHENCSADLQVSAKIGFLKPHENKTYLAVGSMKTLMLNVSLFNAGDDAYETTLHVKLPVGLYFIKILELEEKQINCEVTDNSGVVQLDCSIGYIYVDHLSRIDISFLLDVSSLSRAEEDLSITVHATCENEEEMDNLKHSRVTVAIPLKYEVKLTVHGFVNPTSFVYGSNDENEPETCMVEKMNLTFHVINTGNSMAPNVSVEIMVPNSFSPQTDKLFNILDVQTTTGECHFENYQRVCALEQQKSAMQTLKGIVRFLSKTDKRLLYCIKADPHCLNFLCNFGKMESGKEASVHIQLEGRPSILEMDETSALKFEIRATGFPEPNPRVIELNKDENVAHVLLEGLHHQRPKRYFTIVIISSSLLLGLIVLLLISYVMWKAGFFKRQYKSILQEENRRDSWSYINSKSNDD
VLA-4 mod pick: retest of VLA-4 allosteric modulators, confirmation, cell-based, cherry-picked plates, U937, HUTS-21 LIBS antibody | U937 cells, HUTS-21 LIBS mAb binding, flow cytometry; LDV ligand present at threefold Kd | 2% of 1,300 active | shares compounds with VLA-4 inh | inhibition, % at 6.7 µM; in the data active = inhibition above about 40%
Numbers stand for hits; . = inactive; / = no result given.

SMILES	MEKK2mut PB1 HTS	MEKK2 WT-MEK5	MEKK3 PB1 HTS	VLA-4 inh	VLA-4 mod pick
O=C(Nc1ccc(Cl)cc1)OCc1cncs1	.	.	.	.	.
Cc1cc(Oc2ccccc2)nc(SCC(=O)Nc2ccccc2)n1	.	.	.	70	.
CCCC[C@@H]1C=C(C(=O)O)[C@H](c2ccc(Cl)cc2)N1S(=O)(=O)c1ccc(C)cc1	/	/	/	.	.
COc1cc(NC(=O)N2CCNC2=O)cc(C(=O)Nc2cccc(C(F)(F)F)c2)c1	.	.	.	.	.
Cc1ccc(CNC(=O)C2CCCN(S(=O)(=O)c3ccc(F)cc3)C2)cc1 (centres undefined)	.	.	.	.	/
COc1cccc(C2CC(=O)Nc3cc(OC)c(OC)cc32)c1 (centres undefined)	.	.	.	.	.
CCCC[C@@H]1C=C(C(=O)O)[C@H](c2ccc3c(c2)OCO3)N1S(=O)(=O)c1ccc(C)cc1	/	/	/	.	.
Cc1ccc(NC(=O)C2CCN(C(=O)c3ccc(F)cc3)CC2)nc1	/	/	/	.	.
CC[C@@H]1C=C(C(=O)O)[C@H](c2ccc(Cl)cc2)N1S(=O)(=O)c1ccc(C)cc1	/	/	/	.	/
O=C(NCc1cccc(Cl)c1)c1ccc2nc(N3CCOCC3)sc2c1	.	.	.	.	.
CCCCCC(=O)Nc1cccc(C2=NOC3(C2)C[C@H](C(N)=O)N(C(=O)c2ccccc2)C3)c1 (some centres undefined)	.	.	.	.	/
CC1CN(CCOCCSc2ccccc2)CC(C)O1 (centres undefined)	.	.	.	.	.
Cc1ccccc1C(=O)N1CCC(C(=O)Nc2ccc(C(C)C)cc2)CC1	.	.	.	.	.
O=C1Nc2cc(C(=O)N3CCc4ccccc4C3)ccc2S/C1=C\c1ccccc1	.	.	.	.	/
CCOC(=O)COc1coc(CN2CCN(c3ccc(F)cc3)CC2)cc1=O	.	.	.	.	/
CC(=O)N1CCc2cc(S(=O)(=O)NCCCN3CCC(C)CC3)ccc21	.	.	.	.	/
COc1cc(NC(=O)CN(C)S(=O)(=O)c2ccc3c(c2)CC(C)N3C(C)=O)cc(OC)c1OC (centres undefined)	.	.	.	.	/
COc1ccccc1-c1nc2ccc(Cl)cc2c(=O)n1O	.	.	.	.	.
O=C(CSCc1cccc(Br)c1)N=Nc1c(O)[nH]c2ccccc12	.	.	.	57	.
O=C(NCCc1ccc(F)cc1)C1CCN(C(=O)Nc2ccccc2)CC1	/	/	/	58.2	.
CC1CCCN(C(=O)c2ccc3c(c2)OCCO3)C1 (centres undefined)	/	/	/	50	.
CCCCC[C@@H]1C=C(C(=O)O)[C@H](c2ccc(Br)cc2)N1S(=O)(=O)c1ccc(C)cc1	/	/	/	.	.
COc1ccc(CN(C)C(C)C(=O)Nc2ccc([N+](=O)[O-])cc2Cl)cc1OC (centres undefined)	.	.	.	.	/
CCOc1ccccc1CNC(=O)c1ccc2nc(N3CCOCC3)sc2c1	.	.	.	.	.
CN(C)c1cccc(C(=O)OCC(=O)N(C)c2ccccc2)c1	.	.	.	.	.
SMILES	MEKK2mut PB1 HTS	MEKK2 WT-MEK5	MEKK3 PB1 HTS	VLA-4 inh	VLA-4 mod pick
CCC(C(=O)OC)n1cnc2c(nnn2-c2cccc(OC)c2)c1=O (centres undefined)	.	.	.	.	.
CCC(NC(=S)NC1CCCCC1)c1ccc(C(C)C)cc1 (centres undefined)	.	.	.	.	/
O=C(CNCCc1ccccc1)N1CCc2ccccc2C1	.	.	.	.	/
O=C(C[n+]1cc(-c2ccccc2)n2c1CCC2)N1c2ccccc2Sc2ccccc21	.	.	.	.	/
COc1ccccc1C(=O)N/N=C/c1c[nH]c2ccccc12	.	.	.	.	/
O=C(Nc1ccc(F)cc1)C1CCN(C(=O)c2ccc(F)cc2)CC1	/	/	/	.	.
O=C(Nc1ccc(F)cc1F)c1ccc2nc(N3CCOCC3)sc2c1	.	.	.	.	.
COC(=O)c1ccncc1C(=O)Nc1ccc(Oc2ncc(C(F)(F)F)cc2Cl)cc1	.	.	.	50	.
Cc1ccc(C(=C2C3C=CC2C2C(=O)NC(=O)C32)c2ccc(C)cc2)cc1 (centres undefined)	.	.	.	56	.
COc1ccc(S(=O)(=O)N2CCOCC2)cc1NC(=O)COC(=O)C1COc2ccccc2O1 (centres undefined)	.	.	.	.	.
COc1ccc(N(CC(=O)N2CCN(Cc3ccccc3)CC2)S(C)(=O)=O)cc1Cl	.	.	.	.	/

Screening data as filed in PubChem BioAssay.
